An excerpt weighted towards active compounds, which were near 2.4% of everything screened.
CRFBP-R2 block = antagonists of CRF-BP/CRF-R2 complex, primary screen, cell-based, HEK293, calcium dye fluorescence, uHTS | CRF-induced calcium fluorescence | inhibition, % at 11.8 µM | 0.59% of 350,000 active;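 active = inhibition of the ligand-induced calcium signal above about 50% at the single tested concentration, limit read from the data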
Cardiac RTF inh = cardiac RTF calcium sensitivity inhibitors, primary screen, biochemical, IANBD-TnC fluorescence, EC70 calcium | IANBD-labeled cardiac RTF, Ca2+ fluorescence | inhibition, % at 7.15 µM | 0.12% of 340,000 active | AID 493244, 2011;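 active = inhibition above the mean inhibition of all tested compounds plus 3 SD, cut at about 17% in these data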;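 also: assay run at fixed EC70 calcium of 1.6 mM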
CRFBP-R2 agonist = agonists of CRF-BP/CRF-R2 complex, primary screen, cell-based, HEK293, calcium dye fluorescence, uHTS. AID 588473, 2011. 0.46% of 350,000 active. CRF-binding protein / CRF receptor 2 complex (human). activation, % at 13.2 µM. calcium dye fluorescence (FLIPR); percent of saturating CRF peptide response;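 active = activation of at least 50%, plus an integration ratio under a set limit after plate pattern correction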;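 also: plate controls were neutral control wells without compound for no effect and CRF at EC100 for full effect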
cardiac RTF act = cardiac RTF calcium sensitivity activators, primary screen, biochemical, IANBD-TnC fluorescence, EC20 calcium | Troponin I, cardiac muscle (Homo sapiens) + Troponin T, cardiac muscle (Homo sapiens) + … | IANBD-labeled TnC RTF fluorescence at EC20 calcium; 0% EC20 calcium, 100% full calcium | activation, % at 7.2 µM | 0.24% of 340,000 active | AID 493008, 2010;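 active = activation above the mean over all tested compounds plus 3 SD, cut at about 30% in these data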;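 also: rise in fluorescence read as greater calcium sensitivity of cardiac thin filaments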
ANO1 block = TMEM16A chloride channel inhibitors, primary screen, cell-based, HTS; 1.2% of 310,000 active; AID 588511, 2011; normalized B-score (activity score, 25-100; higher = stronger inhibition) at 10 µM; HEK293 TMEM16A/YFP iodide influx fluorescence, ionomycin;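 active = ratio plate-corrected score three or more library SD toward inhibition, starting fluorescence score within five deviations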;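 also: score derived from kinetic fluorescence span divided by baseline fluorescence per well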
Target sequence (Q8BHY3 whole entry, looked up): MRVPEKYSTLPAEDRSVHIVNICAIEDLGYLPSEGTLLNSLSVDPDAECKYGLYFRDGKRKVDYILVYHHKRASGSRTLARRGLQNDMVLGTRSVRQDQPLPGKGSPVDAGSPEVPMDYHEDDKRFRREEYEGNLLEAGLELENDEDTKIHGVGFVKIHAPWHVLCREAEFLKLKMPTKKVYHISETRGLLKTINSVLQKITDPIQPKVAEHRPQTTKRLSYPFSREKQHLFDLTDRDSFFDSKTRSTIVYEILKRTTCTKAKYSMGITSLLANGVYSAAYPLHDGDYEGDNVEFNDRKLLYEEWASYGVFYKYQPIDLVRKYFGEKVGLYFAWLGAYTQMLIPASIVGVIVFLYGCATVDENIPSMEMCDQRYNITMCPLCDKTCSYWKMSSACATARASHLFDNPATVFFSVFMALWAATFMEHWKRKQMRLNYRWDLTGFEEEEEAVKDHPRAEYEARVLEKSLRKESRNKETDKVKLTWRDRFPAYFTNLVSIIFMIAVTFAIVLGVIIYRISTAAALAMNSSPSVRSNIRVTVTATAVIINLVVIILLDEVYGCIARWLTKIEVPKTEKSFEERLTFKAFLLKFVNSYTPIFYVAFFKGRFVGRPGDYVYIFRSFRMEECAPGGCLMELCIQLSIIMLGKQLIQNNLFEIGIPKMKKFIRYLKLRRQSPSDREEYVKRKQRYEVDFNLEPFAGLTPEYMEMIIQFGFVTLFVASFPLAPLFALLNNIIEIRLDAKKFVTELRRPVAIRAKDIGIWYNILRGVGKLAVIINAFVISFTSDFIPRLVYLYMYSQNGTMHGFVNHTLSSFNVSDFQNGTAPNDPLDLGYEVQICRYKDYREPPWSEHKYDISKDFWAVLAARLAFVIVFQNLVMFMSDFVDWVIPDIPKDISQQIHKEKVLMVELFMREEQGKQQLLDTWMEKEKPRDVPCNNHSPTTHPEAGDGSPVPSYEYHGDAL
ANO1 activ = TMEM16A chloride channel activators or potentiators, primary screen, cell-based, HTS. Anoctamin-1 (Mus musculus), Q8BHY3. HEK293 TMEM16A/YFP-H148Q/I152L, iodide quench fluorescence; hits give low values. B-score at 10 µM. 0.3% of 340,000 active;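 active = fluorescence-ratio B-score plate-corrected deviation score at least 3 library SD below zero, with starting fluorescence score within 5 deviations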;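 also: channel opened by trigger with iodide after compound preincubation; score built on the fluorescence ratio of max minus min over baseline; more negative score means more quench and so TMEM16A activation or potentiation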
Starred values were filed as active, the others as inactive; i = inactive; . = not tested or not shown.

SMILES	CRFBP-R2 block	Cardiac RTF inh	CRFBP-R2 agonist	cardiac RTF act	ANO1 block	ANO1 activ
Cc1ccc(S(=O)(=O)N2[C@@H](c3ccc(C(C)(C)C)cc3)C(C(=O)O)=CC[C@H]2c2ccc(Cl)cc2)cc1	8	5	4	-2	.	.
Cn1c(=O)c(C=Nc2ccccc2)c(O)c2ccccc21	.	.	.	.	i	.
O=C1CC(O)(C(F)F)Oc2ccc3ccccc3c21 (stereo not drawn)	-5	-5	-5	1	i	i
O=C(O)C(c1ccccc1)N1C(=O)/C(=C\c2ccc(-c3ccc(Br)cc3)o2)SC1=S (stereo not drawn)	-57	-65	85*	63*	.	i
Clc1nssc1=Nc1ccc(Br)cc1	29	8	107*	-1	.	i
O=C(COC(=O)c1ccc([N+](=O)[O-])o1)Nc1ncc(Cl)cc1Cl	9	-4	5	-5	.	i
COC(=O)c1ccc(OC)c(CN2CCCN(Cc3cc(C)ccc3C)S2(=O)=O)c1	10	-8	0	4	i	i
COc1ccc(-c2nn(-c3ccccc3)cc2/C=C(\C#N)S(=O)(=O)c2ccccc2)cc1OC	66*	4	12	-2	i	i
O=C(N/N=C/c1ccc(O)cc1O)c1ccncc1	-11	-10	2	2	i	i
CC(NCC(=O)Nc1cc(S(=O)(=O)N2CCCCCC2)ccc1Cl)c1ccccc1 (stereo not drawn)	-9	5	7	2	100*	i
COCCCN1C(=O)C(CC(=O)NCc2ccco2)CC(C(=O)N(C)C)=C1C (stereo not drawn)	-3	.	1	.	.	.
CN(C)c1ccc(/C=C2\N=C(c3ccc(Cl)c([N+](=O)[O-])c3)NC2=O)cc1	-106	-6	62*	0	i	i
O=C(O)c1ccc(N/N=C/c2ccc(-c3cccc(Cl)c3)o2)cc1	17	-12	-1	-1	i	i
CC1=CN2C(=N)/C(=C/c3ccc([N+](=O)[O-])o3)C(=O)N=C2S1	-112	-28	56*	26	i	i
CCOCc1c(C(=O)OCC(=O)Nc2ccc(C)c(S(=O)(=O)N(C)C)c2)oc2ccccc12	11	7	2	7	i	i
O=C(/C=C/Nc1ccc(F)c(Cl)c1)c1ccccc1	-4	-5	-1	0	i	i
COc1ccc(C(=O)CCC(=O)N2CCN(c3cc(C)ccc3C)CC2)cc1	7	2	-1	1	i	-5.8*
CCC(NC(=O)Nc1nnc(C(F)(F)F)s1)(C(F)(F)F)C(F)(F)F	29	-9	48	-3	100*	i
Cc1nn(C(C)(C)C)c(OC(=O)C2CCCC2)c1S(=O)(=O)c1ccccc1	5	-5	2	-2	.	i
COc1ccc(OC)c(NC(=O)C(=O)NNC(=O)C23CC4CC(CC(C4)C2)C3)c1	21	.	55*	.	i	i
COc1ccc(N2CCN(C(=O)CCNS(=O)(=O)c3ccc(Br)s3)CC2)cc1	5	1	-1	0	i	i
Cn1ccnc1C(=O)c1cccc(Br)c1	16	-1	-1	0	i	i
O=C(NCC1CCCO1)c1ccc2c(c1)N(Cc1ccccc1)CCS2 (stereo not drawn)	-11	2	-1	3	i	i
CCN(CC)c1ccc(/C=C/C(=O)c2ccc(Br)cc2)cc1	-343	i	325*	476*	i	i
COc1ccc(C)cc1Nc1n[n+](-c2ccccc2)c(-c2c(OC)ccc3ccccc23)s1	27	-17	-1	-2	100*	i
SMILES	CRFBP-R2 block	Cardiac RTF inh	CRFBP-R2 agonist	cardiac RTF act	ANO1 block	ANO1 activ
COc1cc(C)ccc1OCCOCCOc1c(C)cc(C)cc1Br	40	-2	-2	3	100*	i
C=CCN(CC(=O)NCc1ccccc1)C(=O)c1csnn1	87*	-7	4	-3	i	i
c1ccc(-c2nn[nH]n2)nc1	-3	-2	-1	1	i	i
COc1cc(NC(=S)NCCC(c2ccccc2)c2ccccc2)c(OC)cc1Cl	65*	-13	2	9	i	i
CCc1ccc(NC(=O)C(CC)c2ccccc2)cc1 (stereo not drawn)	-65	-8	60*	2	i	i
CCOC(=O)[C@H](CCc1ccccc1)N[C@@H](C)C(=O)N1[C@H](C(=O)O)C[C@@H]2CCC[C@@H]21	-5	-7	0	5	i	i
Cc1csc(NC(=O)CSc2ncnc3c2cnn3-c2ccccc2Cl)n1	30	-1	0	-7	100*	i
Cc1csc(NC(=O)c2ccc(OCC3CCCO3)cc2)n1 (stereo not drawn)	8	-2	0	2	i	i
CC(C)N=C(NS(=O)(=O)c1ccccc1)C(Cl)(Cl)Cl	-10	-4	-1	5	i	i
CC(=O)c1c2c3c(cccc3n(C)c1=O)C(=O)c1ccccc1-2	-4	.	9	.	i	.
COC(=O)c1cc(N2CCN(C)CC2)nc2ccccc12	-1	-62	18	50*	i	i
C/C(=N\NC(=O)c1cc2ccccc2cc1O)c1cc2ccccc2o1	3	-1	50	2	100*	i
CCN(CC)CCCOc1nc(C)nc2c1oc1ccccc12	23	36*	-1	-2	.	i
O=C1N=C(N2CCOCC2)S/C1=C/c1ccc(-c2ccccc2Cl)o1	-19	-1	5	2	i	i
CCOc1ccccc1C(=O)OCC(=O)NCC1CCCO1 (stereo not drawn)	108*	-2	1	4	.	i
O=C(CCCc1ccccc1)Nc1ccnn1C1CCN(Cc2ccc(Cl)cc2)CC1	-18	2	1	-3	i	i
CC(C)(C)c1ccc(C(=O)Nc2cccnc2)cc1	0	-11	-1	-3	i	i
Cc1nccn1CCOc1ccccc1Cl	4	-7	0	2	i	i
CCCc1cc(C(=O)Cc2ccc(F)cc2)c(O)cc1O	11	-4	-1	0	100*	i

Screening data: PubChem BioAssay, several laboratories
